This is part of a sample that, as a whole, favours compounds with a hit. Of some 83,000 tested, about 20% had one in any assay.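 96-well plates, one dose, 48 hours. Percent growth reported; active if below 10.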 Active and inactive are the calls of the source.

Drawing on PubChem BioAssay (NCI), this text covers growth for nine compounds.

Test systems include SK-MEL-2 melanoma; EKVX NSCLC; SN12C renal; UO-31 renal; TK-10 renal; ACHN renal; A498 renal; CCRF-CEM leukemia; MOLT-4 leukemia; SR leukemia; RPMI-8226 leukemia; OVCAR-8 ovarian; OVCAR-5 ovarian; OVCAR-4 ovarian; SK-OV-3 ovarian; IGROV1 ovarian; HS 578T breast; NCI/ADR-RES ovarian; OVCAR-3 ovarian.
Common to all, as to assay: NCI-60 one-dose screen, 48 h (100 = growth as untreated, 0 = no growth, -100 = all killed)
Details in all cases: 10 µM unless noted

On to `C[C@H]1C=C(C[C@@H](O)CCCCCCCCCC[C@@H](O)[C@H]2CCC(=O)O2)C(=O)O1`, for which the growth with SK-MEL-2 melanoma is 80.2% (inactive); with EKVX NSCLC, 91% (inactive); in the test with SN12C renal it was 117% (inactive); in the test with UO-31 renal, 82% (inactive); in the test with TK-10 renal it was 100% (inactive); with ACHN renal, 96.8% (inactive). The growth with A498 renal was 163% (inactive); with CCRF-CEM leukemia, 78.5% (inactive); in the test on MOLT-4 leukemia, 112% (inactive); in the test on SR leukemia, 114% (inactive); in the test with RPMI-8226 leukemia it was 79.9% (inactive); in the test with OVCAR-8 ovarian, 96.7% (inactive). Besides, the growth is 91.7% (inactive) with OVCAR-5 ovarian; 97.6% (inactive) in the test on OVCAR-4 ovarian; 110% (inactive) in the test with SK-OV-3 ovarian; -23.5% (active) in the test with IGROV1 ovarian; 128% (inactive) with HS 578T breast; 99.6% (inactive) in the test on NCI/ADR-RES ovarian.
Take `COc1cc(-c2nc3sc(C)cn3c2/C=C2\C(=O)Nc3ccccc32)c(Br)c(OC)c1OC`: the growth was 74.3% (inactive) in the test on SK-MEL-2 melanoma; 31.5% (inactive) in the test on EKVX NSCLC; 90.9% (inactive) in the test on SN12C renal; 24.8% (inactive) in the test on UO-31 renal; 56.5% (inactive) in the test on TK-10 renal; 57% (inactive) in the test on ACHN renal. The growth is 22.6% (inactive) with A498 renal; 34.7% (inactive) with CCRF-CEM leukemia; 39.9% (inactive) in the test with MOLT-4 leukemia; 3.87% (active) in the test with SR leukemia; 28.6% (inactive) in the test on RPMI-8226 leukemia; 65% (inactive) with OVCAR-8 ovarian. Further, the growth with OVCAR-5 ovarian was 81.6% (inactive); in the test with OVCAR-4 ovarian, 54.4% (inactive); in the test on SK-OV-3 ovarian, 31.2% (inactive); with IGROV1 ovarian, -11.8% (active); in the test on HS 578T breast, 15.7% (inactive); in the test with NCI/ADR-RES ovarian, 22.9% (inactive).
As for `Cn1c2ccccc2c2ssc(=S)c21`, the growth with SK-MEL-2 melanoma is 92.8% (inactive); with EKVX NSCLC, 39.5% (inactive); in the test on SN12C renal, 116% (inactive); with UO-31 renal it was 84% (inactive); in the test on TK-10 renal, 111% (inactive); with ACHN renal it was 114% (inactive). Further, the growth in the test with A498 renal is 86.1% (inactive); in the test on CCRF-CEM leukemia it was 116% (inactive); with MOLT-4 leukemia, 75.5% (inactive); with SR leukemia, 103% (inactive); with RPMI-8226 leukemia it was 124% (inactive); in the test with OVCAR-8 ovarian, 102% (inactive). Besides, the growth with OVCAR-5 ovarian was 99.7% (inactive); with OVCAR-4 ovarian, 89.5% (inactive); with SK-OV-3 ovarian, 119% (inactive); in the test on IGROV1 ovarian, -26.5% (active); in the test with HS 578T breast, 70.3% (inactive); with NCI/ADR-RES ovarian it was 86.8% (inactive).
For `O=C(c1ccccc1)[C@H]1[C@@H]2CCCN2[C@]2(C(=O)Nc3ccc(F)cc32)[C@]12C(=O)Nc1ccccc12`, the growth was 83.1% (inactive) with SK-MEL-2 melanoma; 70.8% (inactive) in the test with EKVX NSCLC; 92% (inactive) with SN12C renal; 85.4% (inactive) in the test with UO-31 renal; 113% (inactive) with TK-10 renal; 88.6% (inactive) in the test with ACHN renal. For the same compound, the growth was 89.7% (inactive) with A498 renal; 76.8% (inactive) with CCRF-CEM leukemia; 59.5% (inactive) with MOLT-4 leukemia; 85.2% (inactive) in the test with SR leukemia; 71.2% (inactive) in the test with RPMI-8226 leukemia; 88.8% (inactive) with OVCAR-8 ovarian. The growth in the test with OVCAR-5 ovarian was 91.7% (inactive); in the test with OVCAR-4 ovarian, 81.6% (inactive); with SK-OV-3 ovarian, 83.8% (inactive); in the test on IGROV1 ovarian, 81.3% (inactive); with HS 578T breast, 96.1% (inactive); in the test on NCI/ADR-RES ovarian, 96.7% (inactive).
As for `CCC1S/C(=N\N=C(/C)c2cc3ccccc3o2)N(c2ccccc2)C1=O` (configuration not stated), the growth with SK-MEL-2 melanoma is 99.6% (inactive); in the test on EKVX NSCLC it was 135% (inactive); with SN12C renal, 120% (inactive); in the test on UO-31 renal, 75.9% (inactive); in the test on TK-10 renal, 108% (inactive); with ACHN renal, 100% (inactive). Besides, the growth in the test with A498 renal is 136% (inactive); with CCRF-CEM leukemia it was -72.8% (active); with MOLT-4 leukemia, -80.8% (active); in the test with SR leukemia it was 15% (inactive); in the test with RPMI-8226 leukemia it was 65.4% (inactive); with OVCAR-8 ovarian it was 105% (inactive). Further, the growth in the test with OVCAR-5 ovarian was 106% (inactive); in the test on OVCAR-4 ovarian, 95.1% (inactive); in the test on SK-OV-3 ovarian it was 116% (inactive); in the test with IGROV1 ovarian, -12.9% (active); with HS 578T breast, 98.7% (inactive); with NCI/ADR-RES ovarian, 89% (inactive).
Consider `Oc1ccc(O)c(-[n+]2ccccc2)c1`, for which the growth with SK-MEL-2 melanoma is 101% (inactive); in the test with EKVX NSCLC, 105% (inactive); with SN12C renal it was 98.1% (inactive); in the test with UO-31 renal, 94% (inactive); with TK-10 renal it was 100% (inactive); with ACHN renal, 107% (inactive). Moreover, the growth is 108% (inactive) in the test on A498 renal; 101% (inactive) with CCRF-CEM leukemia; 91.9% (inactive) with MOLT-4 leukemia; 93.7% (inactive) with SR leukemia; 99.5% (inactive) in the test with OVCAR-8 ovarian; 108% (inactive) in the test on OVCAR-5 ovarian. The growth with OVCAR-4 ovarian was 108% (inactive); in the test with SK-OV-3 ovarian it was 98.7% (inactive); in the test with IGROV1 ovarian, 107% (inactive); with OVCAR-3 ovarian it was 109% (inactive); in the test on HS 578T breast it was 96% (inactive); in the test with NCI/ADR-RES ovarian, 108% (inactive).
In the case of `CN(C)c1ccc(/C=N/n2c(-c3cc(F)c(Cl)cc3Cl)nn(CN3CCOCC3)c2=S)cc1`, the growth with SK-MEL-2 melanoma was 104% (inactive); in the test on EKVX NSCLC, 107% (inactive); in the test on SN12C renal, 103% (inactive); with UO-31 renal, 69.1% (inactive); with TK-10 renal, 107% (inactive); in the test with ACHN renal, 98.6% (inactive). The growth with A498 renal was 77.9% (inactive); in the test on CCRF-CEM leukemia it was 92.4% (inactive); in the test with MOLT-4 leukemia, 88.8% (inactive); in the test on SR leukemia, 83.6% (inactive); in the test on RPMI-8226 leukemia it was 97.2% (inactive); in the test on OVCAR-8 ovarian, 104% (inactive). Moreover, the growth is 92.8% (inactive) in the test on OVCAR-5 ovarian; 106% (inactive) in the test on OVCAR-4 ovarian; 101% (inactive) in the test on SK-OV-3 ovarian; 104% (inactive) in the test with IGROV1 ovarian; 110% (inactive) in the test with HS 578T breast; 97.3% (inactive) in the test with NCI/ADR-RES ovarian.
As for `COc1cc2c(/C=C3/C(=O)Nc4ccc(O)cc43)c(Cl)n(Cc3cc(OC)c(OC)c(OC)c3)c2cc1C`, the growth in the test with SK-MEL-2 melanoma is 36.7% (inactive); in the test with EKVX NSCLC, 13.3% (inactive); in the test with SN12C renal it was 59.6% (inactive); in the test with UO-31 renal it was -0.307% (active); with TK-10 renal, 25.8% (inactive); in the test on ACHN renal it was 130% (inactive). The growth in the test with A498 renal was 24.9% (inactive); with CCRF-CEM leukemia, -9.62% (active); with MOLT-4 leukemia it was -24.1% (active); in the test with SR leukemia it was -38.1% (active); in the test with RPMI-8226 leukemia, -22.9% (active); in the test on OVCAR-8 ovarian, 22.3% (inactive). Also, the growth with OVCAR-5 ovarian is 74.1% (inactive); in the test with OVCAR-4 ovarian, 21.8% (inactive); in the test with SK-OV-3 ovarian, 38.5% (inactive); in the test on IGROV1 ovarian, 26.9% (inactive); with HS 578T breast, 4.73% (active); in the test on NCI/ADR-RES ovarian, 9.32% (active).
For `CN1CCN(CC(O)COc2c(Br)c(Br)c(Br)c3c2OC(C)(C)C3)CC1` (configuration not stated), the growth with SK-MEL-2 melanoma is 38.5% (inactive); with EKVX NSCLC it was 87.7% (inactive); in the test with SN12C renal, 92.5% (inactive); in the test on UO-31 renal, -14.8% (active); in the test on TK-10 renal, 74.1% (inactive); in the test on ACHN renal, 77.9% (inactive). For the same compound, the growth is 58.1% (inactive) in the test with A498 renal; 15.6% (inactive) with CCRF-CEM leukemia; 18.3% (inactive) in the test on MOLT-4 leukemia; -26.4% (active) with SR leukemia; -11.3% (active) with RPMI-8226 leukemia; 91.1% (inactive) in the test on OVCAR-8 ovarian. In addition, the growth in the test on OVCAR-5 ovarian was 78.9% (inactive); in the test on OVCAR-4 ovarian, 82.3% (inactive); in the test with SK-OV-3 ovarian it was 109% (inactive); in the test with IGROV1 ovarian it was -66.9% (active); in the test on HS 578T breast it was 55.5% (inactive); in the test with NCI/ADR-RES ovarian, 64.5% (inactive).
